This note sets out measurements from PubChem BioAssay (NCI).

Among the test systems are HCT-15 colon; HT29 colon; SNB-75 CNS; SNB-19 CNS; U251 CNS; PC-3 prostate; SK-MEL-5 melanoma; UACC-62 melanoma; LOX IMVI melanoma; SK-MEL-28 melanoma; SK-MEL-2 melanoma; EKVX NSCLC; SN12C renal; UO-31 renal; TK-10 renal; ACHN renal; CAKI-1 renal; A498 renal; CCRF-CEM leukemia; MOLT-4 leukemia.
Common to all, as to experiment: NCI-60 one-dose screen, 48 h (100 = growth as untreated, 0 = no growth, -100 = all killed)
What all share (details): 10 µM unless noted

The panel holds about 83,000 compounds, 20% with a hit somewhere; the sample as a whole holds those more often.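 In brief: 96-well plates, 48 h treatment, single concentration, percent growth endpoint.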 Unmarked numbers belong to inactive results. Calls of active or inactive are those of the source. How the source made its calls: active means growth percent below 10; inactive means the rest.

Turning to `CCOC(=O)OCC(=O)[C@@]1(O)CC[C@H]2[C@@H]3CCC4=CC(=O)CC[C@]4(C)[C@H]3[C@@H](O)C[C@@]21C`, the growth in the assay on HCT-15 colon is 105%; in the assay on HT29 colon, 103%; in the assay on SNB-75 CNS, 119%; in the assay on SNB-19 CNS, 96.4%; in the assay on U251 CNS, 103%; in the assay with PC-3 prostate, 92%. In addition, the growth in the assay on SK-MEL-5 melanoma is 98.2%; in the assay on UACC-62 melanoma, 87.6%; in the assay with LOX IMVI melanoma it was 89.8%; in the assay with SK-MEL-28 melanoma it was 110%; with SK-MEL-2 melanoma, 102%; in the assay with EKVX NSCLC, 85.4%. The growth in the assay with SN12C renal was 87.2%; in the assay with UO-31 renal, 76.2%; in the assay on TK-10 renal it was 96.4%; in the assay with ACHN renal, 99.3%; in the assay with CAKI-1 renal, 90.9%; in the assay on A498 renal it was 98.8%. The growth in the assay with CCRF-CEM leukemia was 84.6%; in the assay with MOLT-4 leukemia, 93.2%.
As for `O=C(CSc1ncc(-c2ccccc2)n1-c1ccccc1)Nc1ccc(-c2nc3ccccc3s2)cc1`, the growth is 69% in the assay with HCT-15 colon; 38.1% in the assay with HT29 colon; 103% with SNB-75 CNS; 90.4% in the assay on SNB-19 CNS; 24.7% with U251 CNS; 80% in the assay with PC-3 prostate. In addition, the growth with SK-MEL-5 melanoma is 75.7%; in the assay on UACC-62 melanoma, 87.3%; in the assay with LOX IMVI melanoma, 63.5%; in the assay with SK-MEL-28 melanoma it was 80%; in the assay on SK-MEL-2 melanoma it was 80.6%; in the assay on EKVX NSCLC, 103%. The growth in the assay with SN12C renal is 71.2%; with UO-31 renal, 98.4%; in the assay with TK-10 renal, 44.2%; with ACHN renal, 102%; with CAKI-1 renal, 87.4%; with A498 renal it was 107%. Besides, the growth with CCRF-CEM leukemia is 83.8%; in the assay with MOLT-4 leukemia it was 66.6%.
As for `O=C1OC(Oc2ccccc2)(c2ccccc2)c2ccccc21` (stereo not given), the growth with HCT-15 colon was 99.7%; in the assay with HT29 colon, 102%; in the assay with SNB-75 CNS, 97.2%; in the assay with SNB-19 CNS it was 115%; with U251 CNS, 91.4%; with PC-3 prostate, 91.2%. The growth in the assay with SK-MEL-5 melanoma is 112%; in the assay with UACC-62 melanoma, 100%; with LOX IMVI melanoma, 89.2%; in the assay on SK-MEL-28 melanoma it was 127%; in the assay on SK-MEL-2 melanoma, 104%; in the assay on EKVX NSCLC it was 133%. Also, the growth in the assay on SN12C renal is 110%; in the assay with UO-31 renal, 102%; in the assay on TK-10 renal, 109%; in the assay with ACHN renal it was 102%; in the assay with CAKI-1 renal, 87.4%; in the assay on A498 renal it was 79.9%. The growth with CCRF-CEM leukemia is 103%; in the assay on MOLT-4 leukemia it was 76%.
In the case of `Cc1cc(=O)oc2cc(OCCn3c(C)nn(-c4ccc(Cl)cc4)c3=O)ccc12`, the growth was 17.7% in the assay with HCT-15 colon; 0.696% (active) in the assay with HT29 colon; 20.4% in the assay on SNB-75 CNS; 54.5% in the assay on SNB-19 CNS; 31.4% with U251 CNS; 48.5% with PC-3 prostate. Also, the growth is 10.8% in the assay with SK-MEL-5 melanoma; 43.3% with UACC-62 melanoma; 48% with LOX IMVI melanoma; 40.8% in the assay with SK-MEL-28 melanoma; 3.55% (active) with SK-MEL-2 melanoma; 58.7% in the assay with EKVX NSCLC. The growth in the assay with SN12C renal was 51.8%; with UO-31 renal it was 42.8%; with TK-10 renal, 59.6%; with ACHN renal, 41.9%; in the assay on CAKI-1 renal, 19.5%; with A498 renal it was 25.7%. Moreover, the growth in the assay on CCRF-CEM leukemia is 13.4%; in the assay on MOLT-4 leukemia it was 37.6%.
`C[C@@H]1CN(c2nc3c(cc2F)c(=O)c(C(=O)O)cn3C(C)(C)C)C[C@H](C)N1`: the growth with HCT-15 colon is 106%; in the assay with HT29 colon, 95.8%; in the assay with SNB-75 CNS, 114%; with SNB-19 CNS it was 106%; with U251 CNS, 103%; in the assay on PC-3 prostate, 89.1%. Also, the growth in the assay on SK-MEL-5 melanoma was 92.4%; in the assay with UACC-62 melanoma, 90%; in the assay on LOX IMVI melanoma, 90.5%; in the assay with SK-MEL-28 melanoma, 122%; in the assay with SK-MEL-2 melanoma, 97.1%; in the assay with EKVX NSCLC it was 104%. Besides, the growth was 104% in the assay on SN12C renal; 94.2% in the assay with UO-31 renal; 102% in the assay on TK-10 renal; 99.8% with ACHN renal; -7.72% (active) in the assay with CAKI-1 renal; 107% with A498 renal. The growth in the assay on CCRF-CEM leukemia was 102%; in the assay on MOLT-4 leukemia it was 101%.
`NC(=O)NS(=O)(=O)c1ccc(N2N=C(C(F)(F)F)CC2c2cc(C(F)(F)F)cc(C(F)(F)F)c2)cc1` (stereo not given): the growth in the assay on HCT-15 colon is 62.9%; in the assay on HT29 colon it was 70.4%; in the assay with SNB-75 CNS it was 68.1%; in the assay with SNB-19 CNS, 85%; with U251 CNS, 74.6%; with PC-3 prostate, 16.2%. In addition, the growth with SK-MEL-5 melanoma was 75.5%; with UACC-62 melanoma, 82.7%; in the assay on LOX IMVI melanoma it was 78.6%; in the assay on SK-MEL-28 melanoma, 84.8%; in the assay on SK-MEL-2 melanoma it was 11.2%; with EKVX NSCLC it was 58.5%. Also, the growth in the assay on SN12C renal was 83.5%; in the assay on UO-31 renal it was 49.6%; in the assay with TK-10 renal it was 85.6%; in the assay with ACHN renal, 80.7%; with CAKI-1 renal, 78.9%; with A498 renal, 70.1%. Besides, the growth was 37.4% in the assay on CCRF-CEM leukemia and 43.2% with MOLT-4 leukemia.
Consider `O=C1C=CC(=O)N1c1ccccc1N1C(=O)C=CC1=O`, for which the growth in the assay with HCT-15 colon was 99.6%; with HT29 colon it was 99.2%; in the assay with SNB-75 CNS it was 91.7%; with SNB-19 CNS it was 91%; in the assay with U251 CNS, 108%; in the assay with PC-3 prostate, 97.5%. Besides, the growth with SK-MEL-5 melanoma is 106%; in the assay on UACC-62 melanoma, 87.4%; with LOX IMVI melanoma, 97.2%; in the assay with SK-MEL-28 melanoma it was 114%; in the assay on SK-MEL-2 melanoma it was 98.6%; with EKVX NSCLC, 115%. For the same compound, the growth is 97.5% with SN12C renal; 79.4% with UO-31 renal; 97.3% with TK-10 renal; 88% in the assay on ACHN renal; 85.2% in the assay on CAKI-1 renal; 101% in the assay on A498 renal. Further, the growth is 1.88% (active) in the assay on CCRF-CEM leukemia and 99.2% in the assay with MOLT-4 leukemia.
For the compound `CC[C@@H](C)/C=C(C)/C=C/C(O)=C1\C(=O)N[C@@H](Cc2ccc(OC(=O)[C@@](OC)(c3ccccc3)C(F)(F)F)cc2)C1=O`, the growth is 102% in the assay with HCT-15 colon; 114% in the assay with HT29 colon; 101% in the assay on SNB-75 CNS; 96.6% with SNB-19 CNS; 83.9% with U251 CNS; 37.3% in the assay on PC-3 prostate. Further, the growth is 110% in the assay with SK-MEL-5 melanoma; 98.9% in the assay on UACC-62 melanoma; 50.3% with LOX IMVI melanoma; 103% in the assay on SK-MEL-28 melanoma; 80.2% in the assay with SK-MEL-2 melanoma; 54.1% in the assay on EKVX NSCLC. The growth in the assay on SN12C renal is 86.5%; in the assay with UO-31 renal, 70.9%; with TK-10 renal, 96.8%; in the assay on ACHN renal, 103%; with CAKI-1 renal it was 30.5%; in the assay with A498 renal, 64.7%. Also, the growth in the assay on CCRF-CEM leukemia is 29.7%; in the assay on MOLT-4 leukemia, 41.6%.
